Laboratory results published in PubChem BioAssay AID720664 (National Center for Advancing Translational Sciences (NCATS), 2013).
Inconclusive results are not listed. Calls of active or inactive are those of the source. Calls follow the shape of the dose curve; as a rule, active = well fitted inhibition curve with a large enough effect; inconclusive = small, poorly fitted or top-dose-only effect; inactive = flat fitted curve, though single readings scatter.

Target: Galactokinase (Homo sapiens) (UniProt P51570)
Assay: qHTS for Inhibitors of Human Galactokinase (GALK): SAR round 3
Details: ADP detection luminescence, 1 h; series mostly up to 57.5 µM; activity change, negative = inhibition: at the top concentration
Source text: Inherited deficiency of galactose-1-phosphate uridyltransferase (GALT) can result in a potentially lethal disorder called Classic Galactosemia (OMIM 230400). Several lines of evidence indicate that an elevated level of galactose-1-phosphate (gal-1-p), the product of galactokinase (GALK), is a major, if not sole, pathogenic mechanism in patients with classic galactosemia. Therefore, finding inhibitors of GALK is a potential novel therapy for this inherent metabolic disease and is the long term goal of this project. Active compounds observed in the qHTS GALK assay (AID: 1868) were cherry picked and re-screened for validation. GALK (provided by Kent Lai) was assayed using ATP and D-(+)-Galactose (Sigma-Aldrich cat# G0750) as substrates. Promega ADP-Glo technology was used to detect the ADP product formed after the kinase reaction. Kinase reactions with and without GALK were used as negative and positive controls together with Protein Tyrosine Phosphatase CD45 inhibitor (EMD Bioscience cat# 540215) which is shown to inhibit GALK activity. Decrease in activity corresponds to inhibition of the enzyme, the desired outcome for this assay. NIH Molecular Libraries Probe Production Network [MLPCN] NIH Chemical Genomics Center [NCGC] Grant: MH085689-01 PI Name: Kent Lai, University of Utah
Three uL/well of ATP-buffer solution (35 uM ATP, 20mM HEPES pH8.0, 5 mM MgCl2, 60 mM NaCl, 1 mM DTT, 0.01% BSA final concentration) was dispensed into 1536-well, assay plates (Greiner, solid white medium-binding plates) with Aurora Discovery BioRAPTR Flying Reagent Dispenser (FRD; Beckton-Dickenson). Compound and control solution (23 nL) was transferred to the assay plate using the Kalypsys 1536-pin tool apparatus. One uL/well GALK-galactose solution (5 nM GALK, 100 uM galactose, 20 mM HEPES pH8.0, 5 mM MgCl2, 60 mM NaCl, 1 mM DTT, 0.01% BSA final concentration) was then added using the FRD yielding a total kinase reaction volume of 4 uL/ well. After 1 hour of room temperature incubation, 4 uL Kinase-Glo Plus reagent was added for a final assay volume of 8 uL/well. Luminescence was detected with the ViewLux plate reader (Perkin Elmer, Waltham, MA) after 2 min incubation using a 1 sec exposure time and 2x binning.

Sequence of Galactokinase (Homo sapiens) (P51570 whole entry, looked up): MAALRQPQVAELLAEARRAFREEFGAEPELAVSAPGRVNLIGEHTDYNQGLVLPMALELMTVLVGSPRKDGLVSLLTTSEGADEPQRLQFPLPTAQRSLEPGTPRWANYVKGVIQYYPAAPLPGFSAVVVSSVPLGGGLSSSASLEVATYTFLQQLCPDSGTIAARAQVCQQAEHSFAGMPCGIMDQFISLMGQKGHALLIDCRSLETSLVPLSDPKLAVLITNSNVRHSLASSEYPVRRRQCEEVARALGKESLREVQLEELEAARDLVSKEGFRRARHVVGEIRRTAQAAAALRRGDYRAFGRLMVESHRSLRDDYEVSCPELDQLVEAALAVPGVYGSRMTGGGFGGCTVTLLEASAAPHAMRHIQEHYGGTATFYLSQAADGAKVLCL

Row | SMILES | activity change, negative = inhibition | Potency
1 | O=C1CCCC2=C1C(c1[nH]ncc1Cl)N=C(Nc1nc3c(Cl)cccc3o1)N2 (stereo not given) | -2.85% (inactive) | 
2 | O=C1CCCC2=C1C(c1cccc(C(F)(F)F)c1)N=C(Nc1nc3ccccc3o1)N2 (stereo not given) | -8.12% (inactive) | 
3 | O=C1CCCC2=C1C(c1[nH]ncc1Cl)N=C(Nc1ccccn1)N2 (stereo not given) | 0.613% (inactive) | 
4 | CC1(C)N=C(Nc2nc3ccccc3o2)NC2=C1C(=O)CCC2 | -19.7% (inactive) | 
5 | O=C1C2=C(CN1Cc1ccccc1)NC(Nc1nc3ccccc3o1)=NC2c1ccccc1Cl (stereo not given) | -1.63% (inactive) | 
6 | O=C1CCCC2=C1C(c1cccnc1)N=C(Nc1nc3ccccc3o1)N2 (stereo not given) | -15.6% (inactive) | 
7 | O=C1CCCC2=C1C(c1ccccc1)N=C(Nc1nc3ccccc3o1)N2 (stereo not given) | -25% (inactive) | 
8 | CN(C)c1ccc(C2N=C(Nc3nc4ccccc4o3)NC3=C2C(=O)CCC3)cc1 (stereo not given) | -0.254% (inactive) | 
9 | O=C1CCCC2=C1C(c1[nH]ncc1Cl)NC(=NCc1nccs1)N2 (stereo not given) | 3.63% (inactive) | 
10 | CCOC(=O)c1cnc(NC2=NC(c3ccccc3Cl)C3=C(CCCC3=O)N2)o1 (stereo not given) | 1.33% (inactive) | 
11 | O=C1CCCC2=C1C(c1[nH]ncc1Cl)N=C(Nc1nc3ccc(Cl)cc3o1)N2 (stereo not given) | -5.94% (inactive) | 
12 | O=C1CCCC2=C1C1(CCSCC1)N=C(Nc1nc3ccccc3o1)N2 |  | 3.43 µM (active)
13 | Cc1cc(NC2=NC(c3[nH]ncc3Cl)C3=C(CCCC3=O)N2)no1 (stereo not given) | -5.6% (inactive) | 
14 | COc1cccc(C2N=C(Nc3nc4ccccc4o3)NC3=C2C(=O)CCC3)c1 (stereo not given) | -29% (inactive) | 
15 | O=C1NC2=C(C(=O)CCC2)C(c2ccccc2Cl)N1 (stereo not given) | 1.11% (inactive) | 
16 | Cc1nc(Nc2nc3ccccc3o2)nc2c1CCCC2 | -1.21% (inactive) | 
17 | CC1=C(C(=O)NC2CC2)C(c2[nH]ncc2Cl)N=C(Nc2nc3ccccc3o2)N1 (stereo not given) | -24.1% (inactive) | 
18 | O=C1CCCC2=C1C(c1cccnc1Cl)N=C(Nc1nc3ccccc3o1)N2 (stereo not given) | -21.4% (inactive) | 
19 | Cn1c(NC2=NC3(CCCC3)C3=C(CCCC3=O)N2)nc2ccccc21 | 3.5% (inactive) | 
20 | Cn1ncc(Cl)c1C1N=C(Nc2nc3ccccc3o2)NC2=C1C(=O)CCC2 (stereo not given) | -5.52% (inactive) | 

Row | SMILES | activity change, negative = inhibition | Potency
21 | Cn1cccc1CN=C1NC2=C(C(=O)CCC2)C(c2[nH]ncc2Cl)N1 (stereo not given) | -1.27% (inactive) | 
22 | O=C1CCCC2=C1C(c1ccccc1Cl)N=C(Nc1ncc(-c3ccccc3)o1)N2 (stereo not given) | 8.02% (inactive) | 
23 | Cc1ccc(C2N=C(Nc3nc4ccccc4o3)NC3=C2C(=O)CCC3)s1 (stereo not given) | -21.2% (inactive) | 
24 | CC1(C)CC(=O)C2=C(C1)NC(Nc1nc3ccccc3o1)=NC21CCCC1 | -18.6% (inactive) | 
25 | O=C1CCCC2=C1C(c1ccccc1Cl)N=C(c1ccccn1)N2 (stereo not given) | -3.03% (inactive) | 
26 | CC1=C(C(=O)Nc2nc3ccccc3s2)C2(CCCC2)N=C(Nc2nc3ccccc3o2)N1 | -10.2% (inactive) | 
27 | O=C1CCCC2=C1C(c1[nH]ncc1Cl)N=C(Nc1cccnc1)N2 (stereo not given) | 0.256% (inactive) | 
28 | O=C1CCCC2=C1C1(CCSC1)N=C(Nc1nc3ccccc3o1)N2 (stereo not given) |  | 19.3 µM (active)
29 | CC1=C(C(=O)c2ccccc2)C(c2ccccc2Cl)N=C(Nc2nc3ccccc3o2)N1 (stereo not given) | -4.91% (inactive) | 
30 | O=C1CCCC2=C1C(c1ccncc1)N=C(Nc1nc3ccccc3o1)N2 (stereo not given) | -5.76% (inactive) | 
31 | CC(C)c1nc(Nc2nc3ccccc3o2)nc2c1CCCC2 | -2.24% (inactive) | 
32 | O=C1CCCC2=C1C(c1cccc(Oc3ccccc3)c1)N=C(Nc1nc3ccccc3o1)N2 (stereo not given) | -7.55% (inactive) | 
33 | Cc1nc(Nc2nc3ccccc3o2)nc(-c2ccccc2Br)c1C(=O)NCc1ccccc1 | 2.91% (inactive) | 
34 | Cc1ccc(C2N=C(Nc3nc4ccccc4o3)NC3=C2C(=O)CCC3)cc1 (stereo not given) | -4.94% (inactive) | 
35 | O=C1CCCC2=C1C(c1c(Cl)cccc1Cl)N=C(Nc1nc3ccccc3o1)N2 (stereo not given) | -16.4% (inactive) | 
36 | Cc1nc(NC2=NC(c3ccccc3Cl)C3=C(CCCC3=O)N2)oc1C (stereo not given) | 2.17% (inactive) | 
37 | CC1=C(C(=O)Nc2ccon2)C2(CCCC2)N=C(Nc2nc3ccccc3o2)N1 |  | 17.2 µM (active)
38 | O=C1CCCC2=C1C1(CCCC1)N=C(Nc1nc3cc(-c4ccccc4)ccc3o1)N2 | -10.9% (inactive) | 
39 | Cc1ccc2oc(NC3=NC(c4ccccc4Cl)C4=C(CCCC4=O)N3)nc2c1 (stereo not given) |  | 6.11 µM (active)
40 | O=C1CCCC2=C1C(c1[nH]ncc1Cl)N=C(Nc1ccn[nH]1)N2 (stereo not given) | 3.24% (inactive) | 
